About 1,500 (3.8%) of roughly 39,000 compounds were called active. For the sample, actives were picked, then their nearest neighbours and some compounds at random.
These molecules were tested on HSkMC (human skeletal muscle cells) (assay: cytotoxicity call (relative viability < 0.9)). Conditions: 10 µM.

Row | SMILES | cytotoxicity call
1 | Cc1cn(CCN2CCN(c3ccccc3-c3cc(C#N)cc(C(=O)NCCCN4CCCC4)c3)CC2)c2ccccc12 | active
2 | Cc1ccc(S(=O)(=O)N(C)C[C@@H]2Oc3ncc(C#CC4(O)CCCC4)cc3C(=O)N([C@@H](C)CO)C[C@@H]2C)cc1 | inactive
3 | COc1ccc(CN(C)C[C@@H]2OCCCC[C@@H](C)Oc3ccc(NC(=O)Nc4cccc5ccccc45)cc3C(=O)N([C@@H](C)CO)C[C@@H]2C)cc1 | inactive
4 | C[C@@H]1CN([C@@H](C)CO)C(=O)c2cc(NC(=O)Cc3ccccc3)ccc2O[C@@H](C)CCCCO[C@H]1CN(C)Cc1ccc(C(F)(F)F)cc1 | inactive
5 | C[C@@H]1CN([C@@H](C)CO)S(=O)(=O)c2ccc(C#CC3CCCC3)cc2O[C@H]1CN(C)C(=O)Cc1ccncc1 | inactive
6 | COc1ccc(C#Cc2cnc3c(c2)C(=O)N([C@H](C)CO)C[C@H](C)[C@H](CN(C)CC2CCOCC2)O3)cc1 | inactive
7 | CC(C)NC(=O)Nc1ccc2c(c1)C(=O)N([C@H](C)CO)C[C@H](C)[C@@H](CN(C)S(=O)(=O)c1ccc(F)cc1)O2 | inactive
8 | CC(C)NC(=O)Nc1ccc2c(c1)C(=O)N([C@@H](C)CO)C[C@@H](C)[C@@H](CN(C)S(C)(=O)=O)OCCCC[C@@H](C)O2 | inactive
9 | Cc1noc(C)c1S(=O)(=O)Nc1ccc2c(c1)C(=O)N([C@H](C)CO)C[C@@H](C)[C@H](CN(C)S(=O)(=O)c1cn(C)cn1)O2 | inactive
10 | COc1ccc(CN(C)C[C@H]2Oc3ccc(NC(=O)Nc4ccc(C(F)(F)F)cc4)cc3CC(=O)N([C@H](C)CO)C[C@H]2C)cc1 | active
11 | COc1ccc(C#Cc2ccc([C@H]3[C@H](CO)N4CCCCN(S(=O)(=O)c5cn(C)cn5)C[C@@H]34)cc2)cc1 | inactive
12 | Cc1cc(C(=O)Nc2cccc3c2O[C@@H](CN(C)Cc2ccc(C(=O)O)cc2)[C@@H](C)CN([C@@H](C)CO)C3=O)n(C)n1 | inactive
13 | C[C@@H]1CN([C@H](C)CO)C(=O)Cc2cc(NC(=O)Nc3ccc(C(F)(F)F)cc3)ccc2O[C@H]1CN(C)C(=O)Nc1ccc(C(F)(F)F)cc1 | active
14 | Nc1ncnc2c1ncn2C1OC(CO)C(O)C1O (centres undefined) | inactive
15 | C[C@H](CO)N1C[C@H](C)[C@H](CN(C)C(=O)NC2CCCCC2)Oc2ccc(NS(=O)(=O)c3cn(C)cn3)cc2C1=O | inactive
16 | C[C@H]1CN([C@@H](C)CO)C(=O)c2cc(NC(=O)Nc3ccc(C(F)(F)F)cc3)ccc2O[C@@H]1CN(C)Cc1ccncc1 | inactive
17 | CCOC(=O)c1c(CN2CCN(Cc3ccccc3)CC2)n(-c2ccccc2)c2cc(Br)c(OC)cc12 | inactive
18 | C[C@H](CO)N1C[C@H](C)[C@H](CN(C)Cc2ccc(C(F)(F)F)cc2)Oc2ccc(NC(=O)Nc3ccc4c(c3)OCO4)cc2CC1=O | inactive
19 | C=CCC[C@@H](Cc1ccc(F)cc1)C(=O)OC[C@@H](Cc1c[nH]c2ccccc12)NC(=O)[C@H](CC=C)CC(=O)N(CCO)Cc1ccccc1 | active
20 | C[C@@H]1CN([C@@H](C)CO)C(=O)c2cc(N(C)C)ccc2O[C@@H](C)CCCCO[C@@H]1CN(C)C(=O)Nc1cccc2ccccc12 | inactive
21 | COC(=O)C(CC#Cc1ccc2c(c1)[C@]1(C(=O)N2)[C@H](c2ccc(OCCO)cc2)N2[C@H](c3ccccc3)[C@H](c3ccccc3)OC(=O)[C@H]2[C@@H]1C(=O)N1CCc2cc(OC)c(OC)cc2C1)C(=O)OC | inactive
22 | C[C@H](CO)N1C[C@H](C)[C@@H](CN(C)Cc2ccc(C(=O)Nc3ccccc3N)cc2)Oc2ccc(NC(=O)Nc3ccc(C(F)(F)F)cc3)cc2C1=O | inactive

Row | SMILES | cytotoxicity call
23 | CC(=O)N1Cc2cc(C(=O)NCc3cccc(F)c3)nc(-c3cccc(C4=CCCCC4)c3)c2[C@H]1CCO | active
24 | COc1ccc(CN(C)C[C@@H]2Oc3ccc(NC(=O)C4CC4)cc3CC(=O)N([C@H](C)CO)C[C@@H]2C)cc1 | inactive
25 | C[C@@H]1CN([C@H](C)CO)C(=O)c2cc(C#CC3(O)CCCC3)cnc2O[C@@H]1CN(C)C(=O)C1CCCCC1 | inactive
26 | C[C@@H]1CN([C@H](C)CO)C(=O)c2cc(NC(=O)C3CCCCC3)ccc2O[C@H]1CN(C)Cc1ccc(Cl)c(Cl)c1 | inactive
27 | O=C(O)Cc1nnc(-c2ccncc2)[nH]1 | inactive
28 | CS(=O)(=O)CCNCc1nc(-c2ccc3ncnc(Nc4ccc(OCc5cccc(F)c5)c(Cl)c4)c3c2)cs1 | active
29 | C[C@H]1CN([C@@H](C)CO)C(=O)Cc2cc(NC(=O)Nc3cccc4ccccc34)ccc2O[C@H]1CN(C)CC1CCCCC1 | active
30 | Cn1cnc(S(=O)(=O)N2C[C@@H](O)COC[C@H]3O[C@H](CC(=O)N4CCN(c5ccccc5)CC4)CC[C@@H]32)c1 | inactive
31 | COc1ccc(S(=O)(=O)Nc2ccc3c(c2)C(=O)N([C@H](C)CO)C[C@@H](C)[C@H](CN(C)S(C)(=O)=O)O3)cc1 | inactive
32 | Cc1ccc(S[C@]2(C(=O)NCCCN(C)C)CC(=O)N(Cc3ccccc3C(F)(F)F)[C@@H]2c2ccc(CO)cc2I)cc1 | inactive
33 | C[C@@H]1CN([C@@H](C)CO)C(=O)c2cc(C#Cc3ccccc3F)cnc2O[C@H]1CN(C)C(=O)c1ccc2c(c1)OCO2 | inactive
34 | CO[C@@H]1CN(C)C(=O)c2ccc(NC(=O)CC(F)(F)F)cc2OC[C@H](C)N(C(=O)C2CCOCC2)C[C@H]1C | inactive
35 | O=C(C[C@@H]1CC[C@@H]2[C@H](COC[C@@H](O)CN2S(=O)(=O)c2cccc(Cl)c2)O1)NCc1ccncn1 | inactive
36 | CN1C(=O)C[C@@H]2[C@@H]1CCN2C(=O)c1ccc[nH]1 | inactive
37 | C[C@@H]1O[C@@H](O[C@H]2[C@H](O[C@H]3[C@H](O)[C@@H](O[C@@H]4O[C@H](CO)[C@@H](O[C@@H]5O[C@H](CO)[C@H](O)[C@H]5O)[C@H](O)[C@H]4O)[C@H](O[C@H]4CC[C@]5(C)[C@H]6CC[C@]78OC[C@@]9(CCC(C)(C)C[C@@H]97)[C@H](O)C[C@@]8(C)[C@]6(C)CC[C@H]5C4(C)C)O[C@@H]3C(=O)O)O[C@H](CO)[C@H](O)[C@@H]2O)[C@H](O)[C@H](O)[C@H]1O | inactive
38 | COc1ccc(S(=O)(=O)N(C)C[C@H]2OCCCC[C@H](C)Oc3ccc(NC(=O)c4ccccc4)cc3C(=O)N([C@@H](C)CO)C[C@H]2C)cc1 | inactive
39 | Cc1noc(C)c1NC(=O)Nc1ccc2c(c1)C(=O)N([C@H](C)CO)C[C@H](C)[C@H](CN(C)C(=O)Nc1cccc3ccccc13)OCCCC[C@H](C)O2 | active
40 | O=C1CN(S(=O)(=O)Cc2ccccc2)C[C@H]2[C@H](c3ccc(C#Cc4cccc(F)c4)cc3)[C@H](CO)N12 | active
41 | O=C(CCCCCCC(=O)Nc1ccc([C@H]2C[C@H](c3ccccc3)O[C@H](c3cccc(Oc4ccccc4)c3)O2)cc1)NO | inactive
42 | O=C(Cn1cc(COc2ccc3ccccc3c2)nn1)NS(=O)(=O)c1ccccc1OC(F)(F)F | inactive
43 | C[C@@H]1CCCCO[C@@H](CN(C)S(=O)(=O)c2ccccc2)[C@@H](C)CN([C@@H](C)CO)C(=O)c2cc(NC(=O)C3CCCCC3)ccc2O1 | inactive
44 | COCC(=O)N(C)C[C@H]1Oc2cc(C#CC(C)(C)O)ccc2S(=O)(=O)N([C@@H](C)CO)C[C@H]1C | inactive

Row | SMILES | cytotoxicity call
45 | Cc1ccc(S(=O)(=O)Nc2ccc3c(c2)C(=O)N([C@@H](C)CO)C[C@H](C)[C@H](CN(C)Cc2ccc(C(F)(F)F)cc2)OCCCC[C@@H](C)O3)cc1 | inactive
46 | C[C@H]1CCCCO[C@@H](CN(C)S(=O)(=O)c2cccs2)[C@@H](C)CN([C@@H](C)CO)C(=O)c2cc(NC(=O)C3CCCCC3)ccc2O1 | inactive
47 | Cc1noc(C)c1NC(=O)N(C)C[C@@H]1Oc2ncc(C#Cc3ccccc3)cc2C(=O)N([C@H](C)CO)C[C@@H]1C | inactive
48 | C[C@@H]1CN([C@@H](C)CO)C(=O)c2cc(NS(=O)(=O)c3ccc(Cl)cc3)ccc2O[C@H]1CN(C)Cc1ccc(-c2ccccc2)cc1 | active
49 | C[C@H](CO)N1C[C@H](C)[C@@H](CN(C)Cc2ccc(C(F)(F)F)cc2)Oc2ccc(NC(=O)CCC(F)(F)F)cc2C1=O | inactive
50 | C[C@@H]1CCCCO[C@H](CN(C)Cc2ccc(Cl)c(Cl)c2)[C@H](C)CN([C@@H](C)CO)C(=O)c2cc(NS(=O)(=O)c3ccc(Cl)cc3)ccc2O1 | inactive
51 | C[C@H](CO)N1C[C@H](C)[C@@H](CN(C)C(=O)Nc2ccc(F)cc2)Oc2ccc(NC(=O)Cn3cnnn3)cc2CC1=O | inactive
52 | CC=C(C)C(=O)O[C@H]1[C@H](OC(C)=O)[C@]2(CO)[C@H](O)C[C@]3(C)C(=CC[C@@H]4[C@@]5(C)CC[C@H](O[C@@H]6O[C@H](C(=O)O)[C@@H](O[C@@H]7O[C@H](CO)[C@@H](O)[C@H](O)[C@H]7O)[C@H](O)[C@H]6O[C@@H]6O[C@H](CO)[C@@H](O)[C@H](O)[C@H]6O)[C@](C)(CO)[C@@H]5CC[C@]43C)[C@@H]2CC1(C)C | active
53 | C[C@@H]1CN([C@H](C)CO)C(=O)Cc2cc(NC(=O)C3CCCCC3)ccc2O[C@@H]1CN(C)Cc1ccc(-c2ccccc2)cc1 | active
54 | Cc1ccc(S(=O)(=O)Nc2ccc3c(c2)C(=O)N([C@H](C)CO)C[C@H](C)[C@H](CN(C)S(=O)(=O)c2ccccc2)O3)cc1 | inactive
55 | C[C@H]1CN([C@@H](C)CO)C(=O)c2cccc(NC(=O)C3CCOCC3)c2O[C@@H]1CN(C)C(=O)NC1CCCCC1 | inactive
56 | Cc1ccc(S(=O)(=O)N(C)C[C@@H]2OCCCC[C@@H](C)Oc3ccc(NS(C)(=O)=O)cc3C(=O)N([C@@H](C)CO)C[C@H]2C)cc1 | inactive
57 | Cc1ccc(S(=O)(=O)Nc2ccc3c(c2)C(=O)N([C@H](C)CO)C[C@@H](C)[C@H](CN(C)Cc2ccc(Cl)c(Cl)c2)OCCCC[C@@H](C)O3)cc1 | inactive
58 | C[C@H](CO)N1C[C@H](C)[C@@H](CN(C)S(C)(=O)=O)Oc2ccc(NC(=O)Nc3ccc(F)cc3)cc2C1=O | inactive
59 | Cc1ccc([C@@H]2CC(=O)N[C@@H]2C(N)=O)cc1 | inactive
60 | C[C@@H]1CN([C@@H](C)CO)C(=O)Cc2cc(NC(=O)Nc3ccc(C(F)(F)F)cc3)ccc2O[C@@H]1CN(C)Cc1ccc2c(c1)OCO2 | active
61 | C[C@@H]1CCCCO[C@@H](CN(C)S(=O)(=O)c2cn(C)cn2)[C@@H](C)CN([C@@H](C)CO)C(=O)c2cc(NS(=O)(=O)c3cccs3)ccc2O1 | inactive
62 | C[C@@H]1CN([C@@H](C)CO)C(=O)Cc2cc(NS(=O)(=O)c3ccc(Cl)cc3)ccc2O[C@@H]1CN(C)S(C)(=O)=O | inactive
63 | CN1CCN(c2ccc(OC(F)(F)F)c(Nc3ncc4c(n3)-c3c(c(C(N)=O)nn3CCO)CC4)c2)CC1 | active
64 | CCCNC(=O)N(C)C[C@@H]1Oc2cc(C#Cc3cccc(F)c3)ccc2S(=O)(=O)N([C@@H](C)CO)C[C@@H]1C | inactive
